# Assay results as given in PMC12431657, “Discovery and mechanistic insights of dibenzoylmethane as a broad spectrum inhibitor of coronavirus” (PLOS Pathogens, 2025).
# Test system: HCoV-229E
# Parameters: species or system Huh-7
# Settings: 24 h, 10 µM; inhibitor
smiles,measurement,value
C=C1C(=O)O[C@@H]2[C@H]3O[C@]3(C)CC/C=C(\C)CC[C@@H]12 [Parthenolide],229E Inhibition rate,24.7
